Reference: PubChem BioAssay AID588765 (NMMLSC, 2011)
“And” between values parts separate entries of the source, which are not always exact repeats. Equal values may be shown once. Hit rate of the full screen: of about 1,100 compounds, fewer than 10 were called active.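 Rule for the calls: active = percent response below a set limit in fluorescence channel 1 and below 50% in channel 8; inactive = the rest.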 A selection follows.

Assay: fluorescent artefacts in FAP flow readout – cell-based, FAP fluorogen, flow cytometry, cherry pick 1, artefact control for beta2AR agonist internalization project, confirmation (AID 588765);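 note: low percent response here flags compound autofluorescence meaning a false positive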
Conditions: Am2.2 cells, fluorescence counterscreen, at 10 µM, stronger effect = lower value; percent response FL8: measured here: FL8 channel fluorescence

SMILES | percent response FL1 | percent response FL8
O=C1C(=O)N(CC2COc3ccccc3O2)c2ccccc21 (centres undefined) | 108% (inactive) | 112%
COc1ccc(-n2nc3c(N4CCC(C(=O)NCc5ccccc5)CC4)nnc(C)c3c2C)cc1 | 130% (inactive) | 115%
CCCOc1ccc(C(=O)C(CCC(CNCC)C(=O)c2ccc(OCCC)cc2)CNCC)cc1 (centres undefined) | 82.8% (inactive) | 76.7%
O=C(NCCCn1ccnc1)C1CCCN(S(=O)(=O)c2cc(Cl)ccc2Cl)C1 (centres undefined) | 8.86% (inactive) | 109%
COc1cc(C#Cc2ccc3cc(CCCO)oc(=O)c3c2)cc(OC)c1 | 92.6% (inactive) | 102%
CCCCCCCCCCOC(=O)Cn1c(COc2ccc(C)cc2)[n+](C)c2ccccc21 | 120% (inactive) | 113%
CC(=O)c1ccc(NC(=O)c2ccc3c(Cl)c4c(nc3c2)CCCC4)cc1 | 52.7% (inactive) | 89.7%
CCOC(=O)c1ccc(NC(=O)Cn2nnc(-c3ccc(C)cc3)n2)cc1 | 12.2% (inactive) and 8.97% (inactive) | 98.7% and 110%
O=S(=O)(Nc1ccc2[nH]ncc2c1)c1ccccc1Cl | 86% (inactive) | 87.7%
COc1ccc(C(CCNCc2ccccc2F)c2ccc(F)cc2)cc1 (centres undefined) | 101% (inactive) | 110%
Cc1cc(S(=O)(=O)N2CCOCC2)ccc1OCC(=O)Nc1cccc(C(F)(F)F)c1 | 97.5% (inactive) | 108%
CC(CCc1ccccc1)NCC(O)c1cccc([N+](=O)[O-])c1 (centres undefined) | 120% (inactive) | 128%
CCOc1ccc(NC(=O)COc2ccc(S(=O)(=O)N3CCCC3)cc2)cc1 | 109% (inactive) | 101%
CCCN(CCc1ccccc1)C1CCc2c(O)cccc2C1 (centres undefined) | 103% (inactive) | 98.5%
Oc1ccc(N=Cc2sc3ccccc3c2Cl)cc1 | 99.5% (inactive) | 93.9%
O=C(Nc1ccc2c(c1)OCCO2)C(c1ccc(F)cc1)N1CCCCC1 (centres undefined) | 114% (inactive) | 111%
CSc1ccc(CCNC(=O)C2CCN(c3nnc(-n4cccc4)s3)CC2)cc1 | 45.7% (inactive) | 94.2%
N#Cc1cccc(NC(=O)COC(=O)c2ccccc2C(=O)c2ccc(Cl)c([N+](=O)[O-])c2)c1 | 100% (inactive) | 89%
CC(=O)Nc1ccc(CN2CCC(Oc3ccc(C(=O)N4CCCC4)cc3)CC2)cc1 | 109% (inactive) | 109%
COc1ccc(S(=O)(=O)N2CCCC(C(=O)Nc3ccc(NC(=O)c4ccccn4)cc3)C2)cc1 (centres undefined) | 45.3% (inactive) | 95.6%
CC(=O)Nc1ccc(Nc2c3ccccc3nc3ccccc23)cc1 | 68.8% (inactive) | 126%
C=CCNC(=S)N/N=C/c1ccc(C)s1 | 100% (inactive) | 93.3%
